Source: PubChem BioAssay (several laboratories)
TROY NFkB inh = blocks TROY-dependent signaling in reporter cells | inhibition, % at 10 µM | 360,000 tested, 0.98% active | Q293 LMP1-TROYcd NF-kB luciferase reporter, 4 h | AID 1347056;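 active = compounds whose plate-normalised and pattern-corrected inhibition of the luciferase reporter signal at the single screening dose is 50% or more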
LMP1 NFkB inh = inhibitors of Epstein-Barr LMP1-induced NF-kappaB reporter; LMP1-induced NF-kappaB luciferase reporter cells, luminescence; inhibition, % at 12.5 µM; 350,000 tested, 0.69% active; AID 504558; in the data active = inhibition above about 41%; inconclusive = no clear call, values can overlap the other calls
EWS-Fli block = EWS/Fli transcriptional activity inhibition; inhibition, % at 12.6 µM; 350,000 tested, 0.67% active; A673 NR0B1-luciferase reporter, viability-normalised;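 active = mean inhibition of at least 50% after viability correction, with every replicate also passing that limit; inconclusive = mean reaches 50% but only one of two replicates passes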;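 note: firefly luciferase signal divided by Alamar Blue viability fluorescence both relative to DMSO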
PAX8 inh HTS = inhibitors of PAX8 transcriptional activity in RMG-I cells; 360,000 tested, 1.2% active; RMG-I TPO-luciferase reporter, SteadyGlo, 24 h; inhibition, % at 12.6 µM; AID 652154;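 active = mean replicate inhibition at least 60% with every replicate also reaching 60%; inconclusive = only one of the two criteria is met; inactive = mean below 60% and not all replicates reaching 60%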;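 note: luciferase light reporting Pax8 driven TPO promoter activity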
TWEAK Fn14 block = blocks TWEAK-Fn14 interaction in a reporter cell assay. AID 1159606. 360,000 tested, 2% active. TWEAK-stimulated Fn14 reporter cells, luciferase luminescence, 8 h. inhibition, % at 10 µM; in the data active = inhibition above about 50%
LGR2 antag = Drosophila LGR2 receptor signaling inhibition; inhibition, % at 9.99 µM; HEK293 LGR2, CRE-luciferase, bursicon-stimulated, 4 h; 380,000 tested, 0.35% active;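 active = drop in luminescence signal, shown as inhibition above about 50% in the replicate tests, limit read from the data, passing the limit was not always enough; inconclusive = probably only some replicates passing the limit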;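 note: agonist challenge used bursicon conditioned medium at about half maximal strength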
Numbers stand for hits. An excerpt weighted towards active compounds, which were near 3.2% of everything screened.

CC(C)C#Cc1ccc([C@@H]2[C@@H](CO)N3CCCCN(C(=O)Nc4ccccc4)C[C@@H]23)cc1 was read as EWS-Fli block inactive, PAX8 inh HTS inactive and LGR2 antag inactive.
Screening C[C@@H]1CCCCO[C@@H](CN(C)S(=O)(=O)c2cn(C)cn2)[C@H](C)CN([C@H](C)CO)C(=O)c2cc(NC(=O)Nc3ccc(C(F)(F)F)cc3)ccc2O1 returned EWS-Fli block inactive, PAX8 inh HTS inactive and LGR2 antag inactive.
Screening OC(c1ccccc1)(c1ccccc1)C1CCN(CCCOc2cccc(C(F)(F)F)c2)CC1 returned EWS-Fli block inactive, PAX8 inh HTS inactive and LGR2 antag 106.
Cn1c2c(c(=O)n(C)c1=O)C(C(F)(F)F)(C(F)(F)F)N=C(CCC1CCCCC1)N2 was read as TROY NFkB inh 53, LMP1 NFkB inh inactive, EWS-Fli block inactive, PAX8 inh HTS inactive, TWEAK Fn14 block 60 and LGR2 antag 75.
`O=C1NC(=S)N/C1=C/c1ccc2c(c1)OCO2` gave TROY NFkB inh inactive, LMP1 NFkB inh inactive, EWS-Fli block inactive, PAX8 inh HTS inactive, TWEAK Fn14 block 54 and LGR2 antag inactive.
C[C@@H]1CN([C@@H](C)CO)C(=O)c2cc(NC(=O)Nc3ccc(C(F)(F)F)cc3)ccc2O[C@@H](C)CCCCO[C@H]1CN(C)Cc1ccccc1 was read as EWS-Fli block inactive, PAX8 inh HTS 66 and LGR2 antag inactive.
For Cc1onc(-c2ccccc2)c1C(=O)Nc1cc(C(F)(F)F)ccc1N1CCOCC1 the results were TROY NFkB inh inactive, LMP1 NFkB inh 69, PAX8 inh HTS inactive and TWEAK Fn14 block inactive.
For O=C(Nc1ccon1)c1ccc(N2CCCCC2)c([N+](=O)[O-])c1 the results were TROY NFkB inh inactive, LMP1 NFkB inh inactive, EWS-Fli block inactive, PAX8 inh HTS inactive, TWEAK Fn14 block inactive and LGR2 antag inactive.
`Cc1cccc(NC(=O)c2ccc([N+](=O)[O-])o2)c1C` gave TROY NFkB inh inactive, LMP1 NFkB inh inactive, EWS-Fli block inactive, PAX8 inh HTS inconclusive, TWEAK Fn14 block inactive and LGR2 antag inactive.
For CC(C)C(=O)NC(c1cccc([N+](=O)[O-])c1)c1c(O)ccc2ccccc12 (stereo not given) the results were TROY NFkB inh 51, LMP1 NFkB inh inactive, EWS-Fli block inactive, PAX8 inh HTS inactive, TWEAK Fn14 block inactive and LGR2 antag inactive.
`COc1ccccc1Cc1c(-c2ccccc2)nc2c3ccccc3ccn12` gave EWS-Fli block inactive, PAX8 inh HTS inactive and LGR2 antag inactive.
For CC(=O)c1c(C)[nH]c(C(=O)OCC(=O)Nc2cccc(S(=O)(=O)N(C)C)c2)c1C the results were TROY NFkB inh inactive, LMP1 NFkB inh inactive, EWS-Fli block inactive, PAX8 inh HTS inactive, TWEAK Fn14 block inactive and LGR2 antag inactive.
For COc1ccc(S(=O)(=O)n2nc(OC(=O)c3ccc(C)cc3)cc2N)cc1 the results were TROY NFkB inh 59, LMP1 NFkB inh inactive, PAX8 inh HTS inactive and TWEAK Fn14 block inactive.
Screening CS(=O)(=O)n1nc(OC(=O)c2cccc3ccccc23)cc1N returned TROY NFkB inh inactive, LMP1 NFkB inh inactive, PAX8 inh HTS inactive and TWEAK Fn14 block 56.
`COc1ccc(/C=N/NC(=O)c2ccc3ccccc3c2)cc1OS(=O)(=O)c1ccc(NC(C)=O)cc1` gave TROY NFkB inh inactive, LMP1 NFkB inh inactive and TWEAK Fn14 block 52.
`CCCc1cc(=O)[nH]c(Nc2ccc3c(c2)OCCO3)n1` gave TROY NFkB inh inactive, LMP1 NFkB inh inactive, EWS-Fli block inactive, PAX8 inh HTS inactive, TWEAK Fn14 block 58 and LGR2 antag inactive.
`CCN(CC)S(=O)(=O)c1cc(NC(=O)Cn2ncc(Cl)c(Cl)c2=O)ccc1C` gave TROY NFkB inh 89.1, LMP1 NFkB inh inactive, EWS-Fli block inactive, PAX8 inh HTS 93.0, TWEAK Fn14 block 97.6 and LGR2 antag inactive.
For C[C@H](CO)N1C[C@H](C)[C@@H](CN(C)Cc2ccc(C(=O)Nc3ccccc3N)cc2)Oc2c(NS(=O)(=O)c3ccccc3)cccc2C1=O the results were EWS-Fli block inactive, PAX8 inh HTS inactive and LGR2 antag inactive.
For c1ccc(-c2cc(-c3nnc4n3N=C(c3ccc5ccccc5c3)CS4)[nH]n2)cc1 the results were TROY NFkB inh inactive, LMP1 NFkB inh inactive, TWEAK Fn14 block 68 and LGR2 antag inactive.
Screening CC(=O)N(C)C[C@@H]1Oc2cc(-c3ccccc3C)ccc2S(=O)(=O)N([C@@H](C)CO)C[C@@H]1C returned EWS-Fli block inactive and LGR2 antag inactive.
For COc1ccc(NS(=O)(=O)c2cc(NC(=O)c3cncc(Br)c3)ccc2OC)cc1 the results were TROY NFkB inh inactive, LMP1 NFkB inh inactive, EWS-Fli block inactive, PAX8 inh HTS inactive, TWEAK Fn14 block 52 and LGR2 antag inactive.
For O=C(C[C@@H]1CC[C@H]2[C@@H](COC[C@@H](O)CN2Cc2ccc(C(F)(F)F)cc2)O1)N1CCc2ccccc2C1 the results were LGR2 antag inactive.
`O=C(Nc1ccc(-c2nc3cc(Cl)ccc3o2)cc1)C1CCCO1` (stereo not given) gave TROY NFkB inh inactive, LMP1 NFkB inh inactive, PAX8 inh HTS inactive and TWEAK Fn14 block 50.
`Cc1nc2cc(NC(=O)c3ccc(S(=O)(=O)N(C)c4ccccc4)cc3)ccc2o1` gave TROY NFkB inh inactive, LMP1 NFkB inh inactive, PAX8 inh HTS inactive, TWEAK Fn14 block 74 and LGR2 antag inactive.
For O=C1c2ccccc2C(=O)N1CCCCCCc1ccccc1 the results were TROY NFkB inh inactive, LMP1 NFkB inh inactive, EWS-Fli block inactive, PAX8 inh HTS inactive, TWEAK Fn14 block inactive and LGR2 antag inactive.
For CO[C@H]1CN(C)C(=O)c2cc(NS(C)(=O)=O)ccc2OC[C@@H](C)N(CC2CC2)C[C@@H]1C the results were EWS-Fli block inactive, PAX8 inh HTS inactive and LGR2 antag inactive.
Screening CN(C)C(=O)[C@@H]1[C@@H](CO)[C@@H]2Cn3c(ccc(C4=CCCC4)c3=O)[C@H]1N2C returned EWS-Fli block inactive and LGR2 antag inactive.
`COc1ccc(NC(=O)C[C@H]2C(=O)N(c3ccc(OC)cc3)C[C@@H]2C)cc1` gave TROY NFkB inh inactive, LMP1 NFkB inh inactive, EWS-Fli block inactive, PAX8 inh HTS 101, TWEAK Fn14 block inactive and LGR2 antag inactive.
`O=C(Nc1cc(F)ccc1F)N1C[C@@H]2[C@H](c3ccccc31)[C@H](CO)N2Cc1cccnc1` gave EWS-Fli block inactive, PAX8 inh HTS inactive and LGR2 antag inactive.
Screening CCC(=O)NC(c1cccc([N+](=O)[O-])c1)c1c(OC(C)=O)ccc2ccccc12 (stereo not given) returned TROY NFkB inh inactive, LMP1 NFkB inh inactive and TWEAK Fn14 block inactive.
